Assay results as given in PubChem BioAssay (NCI).
This is part of a sample that, as a whole, favours compounds with a hit. Of some 83,000 tested, about 20% had one in any assay.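 Cells were grown in 96-well plates and exposed to the test compound at a single concentration for 48 hours; results are reported as percent growth, with values below 10 considered active.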 A number with no mark means an inactive call. Activity calls are given as the source filed them.

Legend:
Test in all cases: NCI-60 one-dose screen, 48 h (100 = growth as untreated, 0 = no growth, -100 = all killed)
Settings in all cases: 10 µM unless noted
[1] = tested on: NCI-H23 lung
[2] = tested on: NCI-H226 lung
[3] = tested on: NCI-H322M lung
[4] = tested on: HOP-62 NSCLC
[5] = tested on: NCI-H460 lung
[6] = tested on: HOP-92 NSCLC
[7] = tested on: NCI-H522 lung
[8] = tested on: A549/ATCC NSCLC
[9] = tested on: 786-0 renal
[10] = tested on: COLO 205 colon

Row | Compound | growth [1] | growth [2] | growth [3] | growth [4] | growth [5] | growth [6] | growth [7] | growth [8] | growth [9] | growth [10]
1 | Nc1ccc(N(O)/C=C2\C=CC=CC2=O)cc1N | 82.7% | 103% | 110% | 95.7% | 119% | 91.3% | 72.7% | 94.4% | 92.3% | 114%
2 | COc1ccc(/C=c2\c(=O)n(-c3ccccc3)c3nn4c(=O)c(=O)[nH]nc4n23)cc1 | 99.9% | 92.8% | 113% | 102% | 106% | 100% | 100% | 110% | 108% | 119%
3 | O=C(OCc1ccc2c(Cl)cc(Cl)c(O)c2n1)c1cc2ccccc2[nH]1 | -54.4% (active) | -73.7% (active) | 8.26% (active) | -35.1% (active) | -75% (active) | -77.3% (active) | -73.8% (active) | -54.2% (active) | -78.6% (active) | -87.1% (active)
4 | O=C(/C=C/c1ccccc1)C(Br)C(Br)c1ccccc1 (stereo not given) | 29.4% | -36.8% (active) | 100% | 12.5% | 89.8% | -18.9% (active) | -78.3% (active) | 47.2% | -80.2% (active) | -74.2% (active)
5 | CCc1ccc2c(c1)N(CCO)C1=C(C(=O)OC1)C2c1cccc(Cl)c1 (stereo not given) | 38.8% | 32.4% | 39.4% | 31.7% | 10.8% | 93.4% | -22% (active) | 26.6% | 32.8% | 2.49% (active)
6 | CC1=NOCC(=O)N1 | 106% | 102% | 111% | 105% | 107% | 96% | 92.8% | 89.7% | 101% | 108%
7 | CCOC(=O)c1sc2nc(-c3cc4ccccc4o3)cc(-c3ccc(Cl)cc3)c2c1N | 98.9% | 89.2% | 112% | 107% | 110% | 71.1% | 88.6% | 123% | 118% | 115%
8 | O=C(Nc1ccc(Br)cc1)Nc1ccccc1Cl | 63.2% | 80% | 119% | 92.7% | 93.3% | 90.5% | 56.8% | 82.5% | 83.4% | 106%
9 | COc1cc(/C=C/C(=O)c2c(C)nc3ccccc3c2C)ccc1OCCCOc1cc2c(cc1OC)C(=O)N1CCC[C@H]1C=N2 | -19.5% (active) | -4.56% (active) | -58.6% (active) | -6.66% (active) | -61% (active) | -45.1% (active) | -56.9% (active) | 2.42% (active) | -47.9% (active) | -85.9% (active)
10 | c1ccc2c(c1)cnc1ccccc12 | 102% | 111% | 103% | 102% | 110% | 99.5% | 81.6% | 93.7% | 92.6% | 129%
11 | C#CC[C@@H]1C[C@]2(C)[C@H]3CC[C@@H]4[C@H]5C(C(=C)C)CC[C@]5(C(=O)NCCCN5CCN(CCCN)CC5)CC[C@@]4(C)[C@]3(C)CC[C@H]2C(C)(C)[C@H]1OC(C)=O (stereo not given in full) | 3.21% (active) | 87.4% | -81.2% (active) | -59.7% (active) | -77% (active) | -78.3% (active) | 4.62% (active) | -61.9% (active) | -97.5% (active) | -68.3% (active)
12 | Cc1ccccc1CNc1ncnc2[nH]ncc12 | 109% | 91.9% | 114% | 99.3% | 104% | 64.3% | 47.7% | 91% | 97.3% | 92.2%
13 | CCOC(C)(c1ccc(Cl)cc1)C1CCNCC1 (stereo not given) | 101% | 116% | 105% | 93.3% | 70.3% | 85.2% | 107% | 67.9% | 91.9% | 118%
14 | N#Cc1nc(-c2cccc(Br)c2)cc(-c2ccc(Nc3nc(N4CCCCC4)nc(N4CCCCC4)n3)cc2)c1N | 13% | -73.7% (active) | 63.1% | 18.5% | -21.8% (active) | -69.4% (active) | -64.6% (active) | 21.9% | 6.82% (active) | -57.7% (active)
15 | Oc1[nH]c2ccccc2c1/C=c1/ccc2c(c1)N=C(c1ccc(C(F)(F)F)cc1)N=2 | 67% | 89.6% | 76.8% | 71.6% | 41.1% | 57.4% | 40.7% | 50% | 6.1% (active) | 78.8%
16 | Fc1ccc(-c2ccnc3nc(-c4ccncc4)nn23)cc1 | 112% | 102% | 99.4% | 113% | 104% | 120% | 107% | 98.4% | 88.8% | 108%
17 | Nc1cc2nc3ccccc3oc-2cc1=O | -33.2% (active) | 67.4% | 108% | 25.4% | -28.7% (active) | 112% | -16.5% (active) | -42.4% (active) | 81.9% | -74.9% (active)
18 | CCN(CC)Cc1cc(Nc2ccnc3cc(Cl)ccc23)cc(-c2ccc(Cl)cc2)c1O | 24% | 17.6% | 5.72% (active) | -46.1% (active) | 3.23% (active) | -8.91% (active) | 35.3% | 20.7% | 55% | 55.8%
19 | CCCc1n(Cc2ccc3ccccc3n2)cc[n+]1Cc1ccc2ccccc2c1 | -11.6% (active) | 12.3% | 25.7% | 8.38% (active) | 7.73% (active) | -18.6% (active) | -0.784% (active) | 39.1% | 34.7% | -50% (active)
20 | CC(OC(=O)Nc1cccc(Cl)c1)C(=O)O (stereo not given) | 97.9% | 96.4% | 101% | 86.7% | 108% | 92.2% | 80.9% | 99.1% | 96% | 113%
21 | CN(C)CCOc1nc2c3ccncc3cc(-c3cccc(Cl)c3)c2c2cnccc12 | 29.7% | 35% | 44.1% | 43.5% | 10.5% | 56.2% | 31.9% | 16.4% | 33.4% | 13.8%
22 | O=C(/C=C/c1cccc([N+](=O)[O-])c1)c1ccc(Nc2nc(N3CCCCC3)nc(N3CCCCC3)n2)cc1 | 98.7% | 74.2% | 103% | 105% | 96% | 102% | 87.2% | 85.7% | 93.9% | 108%
23 | SCc1ccc(CS)cc1 | 106% | 109% | 98.2% | 102% | 108% | 77.2% | 108% | 110% | 98.1% | 116%
24 | COc1ccc(-c2nn(-c3cccc(Cl)c3)cc2/C=C2\C(=N)N(c3ccccc3)N=C2N)cc1 | 51.2% | 40.8% | 44.9% | 65.8% | 6.92% (active) | 96.2% | 51.5% | 36.6% | 29.1% | -22.8% (active)
25 | CC(=O)c1nn(-c2ccccc2)/c(=N\N=C\c2coc3ccc(F)cc3c2=O)s1 | 96.8% | 86% | 104% | 85.6% | 102% | 90.6% | 101% | 109% | 110% | 111%
26 | c1ccc(C(Nc2ccccn2)(c2ccccc2)c2ccccc2)cc1 | 74.6% | 72.6% | 64.8% | 99% | 79.9% | 4.44% (active) | 70.7% | 65.9% | 81.4% | 90%
